Targets with a hit are over-represented here; the source holds about 8,800 in all. About 0.5% of all pairs of compound and target were hits. A number with no mark means an inactive call.
How the values were obtained:
Test in all cases: log2 fold change, soluble protein after heating vs DMSO (PISA); higher = thermal stabilisation; K562 lysate, 10 uM; active = over 0.2 and 3.5 SD of the protein, either way, in both replicates (recomputed)
nilotinib = compound: Cc1cn(-c2cc(NC(=O)c3ccc(C)c(Nc4nccc(-c5cccnc5)n4)c3)cc(C(F)(F)F)c2)cn1 [nilotinib]
Method in brief: (§1)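 Dounce homogenisation of K562 pellets in PBS pH 7.4 with 1 mM MgCl2 produced a crude extract, used at 1 mg/mL protein. Exposure to 10 μM compound lasted 30 min, and aliquots were then heated for 3 min across 48°C-58°C, pooled and brought to 0.5% NP-40 at 4°C. The supernatant after 21,000xg for 90 min was quantified by TMTpro 16plex LC-MS/MS with channel sums equalised. Duplicate values are given as log-two fold change in thermal stability relative to solvent controls.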

[1] = compound: Cc1nc(Nc2n[nH]c3c2CN(C(=O)N[C@H](CN(C)C)c2ccccc2)C3(C)C)c2sccc2n1
Method in brief: as §1

dasatinib = compound: Cc1nc(Nc2ncc(C(=O)Nc3c(C)cccc3Cl)s2)cc(N2CCN(CCO)CC2)n1 [dasatinib]
Method in brief: as §1

[2] = compound: Cc1ncc(-c2ccnc(Nc3ccc(S(C)(=O)=O)cc3)n2)n1C(C)C
Method in brief: as §1

[3] = compound: Cn1cc(-c2ccc3c(c2)CCN3C(=O)Cc2cccc(C(F)(F)F)c2)c2c(N)ncnc21
Method in brief: as §1

quisinostat = compound: Cn1cc(CNCC2CCN(c3ncc(C(=O)NO)cn3)CC2)c2ccccc21 [quisinostat]
Method in brief: as §1

tipifarnib = compound: Cn1cncc1[C@@](N)(c1ccc(Cl)cc1)c1ccc2c(c1)c(-c1cccc(Cl)c1)cc(=O)n2C [tipifarnib]
Method in brief: as §1

[4] = compound: NC(=O)Nc1cc(-c2cccc(F)c2)sc1C(=O)N[C@H]1CCCNC1
Method in brief: as §1

[5] = compound: NC(=O)c1cnc(N[C@@H]2CCCC[C@@H]2N)nc1Nc1cccc(-n2nccn2)c1
Method in brief: as §1

[6] = compound: NC1(c2ccc(-c3nc4ccn5c(=O)[nH]nc5c4cc3-c3ccccc3)cc2)CCC1
Method in brief: as §1

UniProt Q6GYQ0, sequence (Q6GYQ0 whole entry, looked up): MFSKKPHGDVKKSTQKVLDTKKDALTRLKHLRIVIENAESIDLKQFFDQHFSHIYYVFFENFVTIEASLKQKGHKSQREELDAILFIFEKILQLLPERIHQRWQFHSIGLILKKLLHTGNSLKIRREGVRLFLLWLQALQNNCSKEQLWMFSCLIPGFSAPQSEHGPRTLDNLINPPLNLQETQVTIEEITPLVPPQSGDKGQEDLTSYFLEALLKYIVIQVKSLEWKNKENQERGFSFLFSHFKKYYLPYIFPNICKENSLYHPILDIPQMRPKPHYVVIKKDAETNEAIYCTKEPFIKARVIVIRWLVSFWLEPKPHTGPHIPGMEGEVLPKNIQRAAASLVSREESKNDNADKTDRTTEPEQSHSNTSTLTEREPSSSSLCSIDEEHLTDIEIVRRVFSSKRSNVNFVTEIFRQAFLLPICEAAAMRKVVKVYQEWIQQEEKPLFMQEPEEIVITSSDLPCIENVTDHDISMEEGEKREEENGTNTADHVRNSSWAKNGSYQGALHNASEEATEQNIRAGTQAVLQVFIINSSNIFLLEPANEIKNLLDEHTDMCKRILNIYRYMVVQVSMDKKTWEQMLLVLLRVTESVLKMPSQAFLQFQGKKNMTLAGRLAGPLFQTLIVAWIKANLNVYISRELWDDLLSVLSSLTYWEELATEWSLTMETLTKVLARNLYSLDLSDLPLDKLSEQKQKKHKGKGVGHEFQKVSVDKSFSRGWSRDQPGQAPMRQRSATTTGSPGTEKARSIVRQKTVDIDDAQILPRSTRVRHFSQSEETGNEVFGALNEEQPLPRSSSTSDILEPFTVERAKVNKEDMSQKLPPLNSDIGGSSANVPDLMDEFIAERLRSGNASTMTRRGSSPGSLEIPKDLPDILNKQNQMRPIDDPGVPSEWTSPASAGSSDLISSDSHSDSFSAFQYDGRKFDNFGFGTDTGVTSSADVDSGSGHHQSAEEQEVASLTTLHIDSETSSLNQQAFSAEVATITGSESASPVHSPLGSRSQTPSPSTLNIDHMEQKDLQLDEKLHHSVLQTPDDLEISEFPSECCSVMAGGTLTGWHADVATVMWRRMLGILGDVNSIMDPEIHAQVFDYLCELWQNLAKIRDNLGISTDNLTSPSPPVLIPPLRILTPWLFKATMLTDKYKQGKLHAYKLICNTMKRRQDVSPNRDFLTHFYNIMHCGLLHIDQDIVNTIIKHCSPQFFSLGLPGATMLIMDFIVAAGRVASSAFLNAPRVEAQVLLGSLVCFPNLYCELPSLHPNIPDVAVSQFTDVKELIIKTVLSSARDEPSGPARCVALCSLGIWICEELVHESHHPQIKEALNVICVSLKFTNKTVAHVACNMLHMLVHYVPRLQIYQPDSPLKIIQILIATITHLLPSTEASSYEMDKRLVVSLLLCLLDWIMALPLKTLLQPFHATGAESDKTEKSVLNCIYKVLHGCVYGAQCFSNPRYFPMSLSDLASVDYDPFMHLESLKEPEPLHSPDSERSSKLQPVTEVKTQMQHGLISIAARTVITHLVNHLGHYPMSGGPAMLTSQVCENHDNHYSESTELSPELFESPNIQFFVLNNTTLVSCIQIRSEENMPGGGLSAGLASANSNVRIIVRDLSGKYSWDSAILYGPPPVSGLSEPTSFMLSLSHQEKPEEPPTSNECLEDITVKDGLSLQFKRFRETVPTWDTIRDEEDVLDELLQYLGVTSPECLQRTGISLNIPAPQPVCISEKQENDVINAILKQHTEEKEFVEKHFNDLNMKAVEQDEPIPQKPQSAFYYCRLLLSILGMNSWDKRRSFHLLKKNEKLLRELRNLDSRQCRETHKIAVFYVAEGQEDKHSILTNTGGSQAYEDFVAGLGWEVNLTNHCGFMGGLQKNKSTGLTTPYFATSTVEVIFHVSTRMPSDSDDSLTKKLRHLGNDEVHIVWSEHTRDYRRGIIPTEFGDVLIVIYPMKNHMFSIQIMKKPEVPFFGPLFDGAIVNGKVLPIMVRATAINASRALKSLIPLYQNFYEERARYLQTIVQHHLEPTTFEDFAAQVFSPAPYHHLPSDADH
UniProt O75446, sequence (O75446 whole entry, looked up): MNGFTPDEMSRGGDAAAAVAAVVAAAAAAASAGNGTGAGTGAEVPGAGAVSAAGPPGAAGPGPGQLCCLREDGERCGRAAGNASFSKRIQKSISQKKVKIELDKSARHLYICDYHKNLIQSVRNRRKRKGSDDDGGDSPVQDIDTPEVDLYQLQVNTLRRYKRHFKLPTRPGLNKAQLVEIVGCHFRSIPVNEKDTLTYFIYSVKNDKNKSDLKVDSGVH
UniProt Q8NC42, sequence (Q8NC42 whole entry, looked up): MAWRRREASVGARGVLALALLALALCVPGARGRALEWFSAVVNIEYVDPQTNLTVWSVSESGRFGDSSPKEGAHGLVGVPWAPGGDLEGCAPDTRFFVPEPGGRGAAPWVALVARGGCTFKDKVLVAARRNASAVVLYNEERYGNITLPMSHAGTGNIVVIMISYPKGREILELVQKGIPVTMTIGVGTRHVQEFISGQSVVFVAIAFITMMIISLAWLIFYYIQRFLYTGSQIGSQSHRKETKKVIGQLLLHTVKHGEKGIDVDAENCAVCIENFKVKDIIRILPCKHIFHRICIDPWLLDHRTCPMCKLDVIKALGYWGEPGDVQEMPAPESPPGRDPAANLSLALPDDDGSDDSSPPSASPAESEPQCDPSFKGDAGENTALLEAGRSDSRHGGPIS
UniProt Q9GZR2, sequence (Q9GZR2 whole entry, looked up): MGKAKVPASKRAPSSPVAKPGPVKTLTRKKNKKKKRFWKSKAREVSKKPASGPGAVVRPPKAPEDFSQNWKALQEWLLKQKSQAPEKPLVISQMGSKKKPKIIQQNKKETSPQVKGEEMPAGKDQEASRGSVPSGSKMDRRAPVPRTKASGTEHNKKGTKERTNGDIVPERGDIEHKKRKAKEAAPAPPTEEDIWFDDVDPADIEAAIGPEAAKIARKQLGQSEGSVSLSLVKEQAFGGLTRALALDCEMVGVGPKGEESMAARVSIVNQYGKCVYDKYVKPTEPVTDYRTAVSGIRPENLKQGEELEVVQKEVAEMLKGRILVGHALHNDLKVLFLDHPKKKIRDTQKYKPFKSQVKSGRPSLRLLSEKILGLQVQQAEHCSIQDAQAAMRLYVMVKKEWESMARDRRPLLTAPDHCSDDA
UniProt Q9BRS2, sequence (Q9BRS2 whole entry, looked up): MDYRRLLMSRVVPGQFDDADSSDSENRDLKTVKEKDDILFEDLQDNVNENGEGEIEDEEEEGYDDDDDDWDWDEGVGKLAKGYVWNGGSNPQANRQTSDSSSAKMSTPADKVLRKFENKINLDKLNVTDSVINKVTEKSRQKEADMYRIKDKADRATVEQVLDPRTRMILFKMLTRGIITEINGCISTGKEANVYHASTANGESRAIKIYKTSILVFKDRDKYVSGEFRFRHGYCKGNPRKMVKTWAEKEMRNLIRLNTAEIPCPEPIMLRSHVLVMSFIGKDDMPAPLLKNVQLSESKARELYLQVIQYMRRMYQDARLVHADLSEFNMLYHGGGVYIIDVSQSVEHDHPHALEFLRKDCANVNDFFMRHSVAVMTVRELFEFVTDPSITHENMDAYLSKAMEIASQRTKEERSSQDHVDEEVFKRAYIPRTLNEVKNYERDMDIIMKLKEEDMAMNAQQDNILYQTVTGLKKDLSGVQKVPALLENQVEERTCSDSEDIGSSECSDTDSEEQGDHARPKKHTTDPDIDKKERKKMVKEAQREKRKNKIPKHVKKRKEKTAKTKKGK
UniProt Q9NW64, sequence (Q9NW64 whole entry, looked up): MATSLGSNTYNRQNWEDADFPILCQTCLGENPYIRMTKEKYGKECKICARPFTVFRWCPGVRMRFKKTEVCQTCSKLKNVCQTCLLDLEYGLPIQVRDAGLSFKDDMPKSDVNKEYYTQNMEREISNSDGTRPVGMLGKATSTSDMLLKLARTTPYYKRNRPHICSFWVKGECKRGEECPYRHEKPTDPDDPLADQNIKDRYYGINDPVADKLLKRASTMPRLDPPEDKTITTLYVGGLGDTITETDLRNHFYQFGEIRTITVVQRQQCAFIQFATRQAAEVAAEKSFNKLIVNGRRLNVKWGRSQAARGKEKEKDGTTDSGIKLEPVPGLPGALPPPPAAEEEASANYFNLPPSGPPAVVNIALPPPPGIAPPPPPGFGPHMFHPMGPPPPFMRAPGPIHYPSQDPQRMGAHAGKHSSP
UniProt Q9H0U4, sequence (Q9H0U4 whole entry, looked up): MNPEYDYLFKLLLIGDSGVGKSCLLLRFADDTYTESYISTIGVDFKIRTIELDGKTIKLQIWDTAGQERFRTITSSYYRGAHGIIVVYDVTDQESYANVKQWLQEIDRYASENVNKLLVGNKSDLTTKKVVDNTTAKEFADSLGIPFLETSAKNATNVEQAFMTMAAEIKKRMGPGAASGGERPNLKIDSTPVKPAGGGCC
UniProt Q5TBB1, sequence (Q5TBB1 whole entry, looked up): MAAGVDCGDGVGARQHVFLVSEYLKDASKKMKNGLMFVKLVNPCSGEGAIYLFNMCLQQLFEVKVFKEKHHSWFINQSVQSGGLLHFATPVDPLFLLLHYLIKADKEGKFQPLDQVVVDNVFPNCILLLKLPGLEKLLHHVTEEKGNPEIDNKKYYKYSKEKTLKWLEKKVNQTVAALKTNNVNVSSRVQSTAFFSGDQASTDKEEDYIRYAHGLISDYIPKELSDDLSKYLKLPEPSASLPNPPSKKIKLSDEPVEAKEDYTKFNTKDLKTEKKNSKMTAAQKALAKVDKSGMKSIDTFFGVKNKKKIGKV
UniProt Q8IZV5, sequence (Q8IZV5 whole entry, looked up): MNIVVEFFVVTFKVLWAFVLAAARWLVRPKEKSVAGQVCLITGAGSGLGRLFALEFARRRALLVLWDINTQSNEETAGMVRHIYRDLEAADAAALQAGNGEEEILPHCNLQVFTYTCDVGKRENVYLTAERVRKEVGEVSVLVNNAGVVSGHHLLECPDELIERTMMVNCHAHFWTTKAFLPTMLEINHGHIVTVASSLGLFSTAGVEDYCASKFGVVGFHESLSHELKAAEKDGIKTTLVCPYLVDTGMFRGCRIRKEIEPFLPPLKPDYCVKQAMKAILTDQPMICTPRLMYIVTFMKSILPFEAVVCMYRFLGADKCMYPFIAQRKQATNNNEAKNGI

Target	log2 fold change (nilotinib)	log2 fold change [1]	log2 fold change (dasatinib)	log2 fold change [2]	log2 fold change [3]	log2 fold change (quisinostat)	log2 fold change (tipifarnib)	log2 fold change [4]	log2 fold change [5]	log2 fold change [6]
RECQL5 (UniProt O94762)	-0.026	0.057	0.023	0.011	-0.04	-0.013	-0.064	0.034	0.343	0.049
SAP30 (UniProt O75446)	0.104	-0.464 (active)	-0.063	-0.124	0.012	-0.111	-0.026	0.037	-0.035	
SCO1 (UniProt O75880)	0.046	0.029	0.001	-0.095	0	-0.13	-0.108	-0.033	0.029	0.001
SDHC (UniProt Q99643)	-0.009	0.056	-0.001	-0.006	-0.015	0	-0.068	-0.057	-0.016	0.028
RSU1 (UniProt Q15404)	0.011	-0.011	0.007	-0.028	0.001	0.112	0.016	-0.002	0.007	0.002
RAP1B (UniProt P61224)	0.032	0	0.045	0.027	-0.002	-0.007	-0.034	-0.007	-0.029	-0.025
RCC1 isoform 2 (UniProt P18754)	0.024	-0.024	-0.071	0.021	0.034	0.001	-0.011	0.027	-0.02	-0.043
RPS6KA3 (UniProt P51812)	-0.02	0.17	-0.065	0.039	0.031	-0.046	-0.023	0.133	0.09	0.005
SEC16A isoform 5 (UniProt O15027)	-0.119	0.008	-0.007	0.006	-0.002	-0.054	-0.036	0.032	0.004	-0.011
RIPK1 (UniProt Q13546)	-0.053	-0.014	0.087	0.248 (active)	0.723 (active)	-0.074	-0.064	0.015	0.01	-0.047
RHAG (UniProt Q02094)	0.041	-0.013	-0.029	-0.016	-0.06	-0.142	0.011	0.011	-0.024	-0.002
RNF149 (UniProt Q8NC42)	0.083	0.129	-0.019	0.099	0.003	-0.019	0.087	0.038	0.156	-0.019
RIOK1 (UniProt Q9BRS2)	-0.018	0.06	-0.018	0.072	0.008	-0.007	0.003	-0.012	-0.033	-0.072
RNASEH2B (UniProt Q5TBB1)	0.024	0.007	-0.024	-0.001	-0.011	-0.059	-0.009	0.037	0.004	-0.015
RDH10 (UniProt Q8IZV5)	-0.004	0.011	0.132	0.026	-0.022	0.05	0.042	-0.002	-0.084	0.073
RALGAPA1 isoform 6 (UniProt Q6GYQ0)	-0.05	-0.044	-0.018	-0.066	0.071	-0.15	0.019	0.039	0.052	-0.08
RFC4 (UniProt P35249)	0.001	-0.029	-0.068	-0.002	0.047	-0.016	-0.004	0.03	0.015	-0.011
SESN2 (UniProt P58004)	0.019	0.027	-0.023	0.021	0.028	-0.051	0.007	0.092	0.034	-0.057
RPS26P11 (UniProt Q5JNZ5)	0.026	0.027	-0.017	0.044	0.02	-0.151	0.004	-0.036	0	-0.004
SCO2 (UniProt O43819)	0.15	-0.283	-0.05	-0.337	0.106	0.007	-0.062	-0.005	0.05	-0.1
RNPS1 (UniProt Q15287)	0.025	-0.047	0.044	-0.035	0.034	0.239 (active)	-0.056	0.029	0.018	-0.033
RBBP7 (UniProt Q16576)	-0.02	-0.002	0.029	0.007	-0.006	-0.041	0.014	0.04	-0.003	0.039
RPL27 (UniProt P61353)	0.022	-0.029	-0.049	0.01	0	0.054	-0.01	-0.017	-0.023	0.012
REEP6 (UniProt Q96HR9)	0.058	0.1	0.204	0.041	0.009	-0.072	0.001	-0.03	0.155	-0.023
RAB1B (UniProt Q9H0U4)	0.016	0.003	-0.058	-0.029	-0.001	0.016	-0.04	-0.052	-0.041	0.002
RBM22 (UniProt Q9NW64)	-0.045	0.024	-0.072	-0.006	0.057	-0.022	-0.036	-0.027	0.01	0.033
RPS4X (UniProt P62701)	0.01	-0.023	0.025	-0.002	-0.003	0.016	0.01	-0.001	-0.034	0.008
RIC1 (UniProt Q4ADV7)	-0.069	0.033	0.001	0.086	0.008	-0.169	0.085	0.097	-0.085	0.002
RPN2 (UniProt P04844)	-0.011	0.005	-0.008	-0.013	-0.006	0.049	-0.015	-0.001	0.011	-0.003
REXO4 (UniProt Q9GZR2)	-0.001	-0.009	-0.008	0.021	0.008	0.013	0.015	0.03	-0.045	0.034

Reference: the supplement of paper PMC10849652
